Growth data for 34 compounds are collected here from PubChem BioAssay (NCI).

The panel holds about 83,000 compounds, 20% with a hit somewhere; the sample as a whole holds those more often.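 Testing used 96-well plates and a 48-hour single-concentration exposure. Example: -40 means 40% of the starting cells died.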 The source made the active and inactive calls. The calls were made as follows: active = growth percent below 10; inactive = the rest.

For the first experiment, the system named is RPMI-8226 leukemia. The experiment in a line: NCI-60 one-dose screen, 48 h (100 = growth as untreated, 0 = no growth, -100 = all killed). As to conditions: 10 µM unless noted.
Regarding `O=C(Nc1ccc(Oc2ccc(F)cc2)c(Cl)c1)c1cccnn1`, the growth is 62.6% (inactive). `Cc1ccc2c(n1)C(=O)C(Cl)=C(Nc1ccc(N3CCN(C)CC3)cc1)C2=O`: the growth was -32.6% (active).

For `c1cc2ccc1CNCCN1CCNCc3ccc(cc3)Oc3ccc(cc3)CNCCN(CCNCc3ccc(cc3)O2)CCNCc2ccc(cc2)Oc2ccc(cc2)CNCC1`, the growth is -49% (active). The same measure, in the same setting: for `Cc1ccc(-c2cn(C/C=C3\C=CN(S(=O)(=O)c4ccccc4)CC3)nn2)cc1` the value was 102% (inactive); for `CCCCCCCCN(CCCCCCCC)CC(O)c1ccc(Cl)c(C)c1Cl` (centres undefined), 72.8% (inactive).

For the next experiment, the system named is OVCAR-8 ovarian. The experiment is described as above. Particulars: 10 µM unless noted.
On to `N#C/C(C(=O)c1ccccc1)=C1/C(=O)Nc2ccc(F)cc21`, for which the growth was 101% (inactive). Turning to `C=C(C)[C@@H]1CC[C@]2(C(=O)NCCCN)CC[C@]3(C)[C@H](CC[C@@H]4[C@@]5(C)CC[C@H](O)C(C)(C)[C@@H]5CC[C@]43C)[C@@H]12`, the growth is -3.81% [100 µM] (active). Take `O=C1/C(=C\c2cn(CC(O)CN3CCCCC3)c3ccccc23)c2ccccc2N1c1c(Cl)cccc1Cl` (centres undefined): the growth is -86.8% (active). On the same count and under the same terms, for `COc1ccc(OC)c([N+](=O)[O-])c1C(=O)CNC(C)=O` the value was 99.5% (inactive); for `Nc1cccc2c1C(=O)c1cccc(NC(=O)c3ccccc3)c1C2=O`, 34.4% (inactive). On to `CCNc1cc2c(cc1Br)-c1ccccc1C2=O`, for which the growth is 90.1% (inactive). Consider `CCOc1cccc2c(NC(C)CCCN(CC)CC)c(C)cnc12` (centres undefined), for which the growth was 103% (inactive). Regarding `COc1cc(/C=C/C(=O)/C=C/c2ccc(-n3ccnc3C)cc2)ccc1O`, the growth is 34.9% (inactive). Regarding `COc1cc(-c2nc(SCCC(C)C)nc(Nc3ccccc3)c2C#N)cc(OC)c1OC`, the growth is 97.7% (inactive). As for `CN(C)C(=S)Sc1ccc([N+](=O)[O-])cc1[N+](=O)[O-]`, the growth is 18.7% (inactive). `Nc1ccc(Cl)c([N+](=O)[O-])c1`: the growth is 101% (inactive). For the compound `CCCCCCCCCCCCNC(=S)N/N=C/c1ccccc1O`, the growth is 77.9% (inactive). As to `CC1(C)CC[C@]2(C(=O)OC(=O)[C@]34CCC(C)(C)C[C@@H]3C3=CC[C@@H]5[C@@]6(C)CCC(=O)C(C)(C)[C@@H]6CC[C@@]5(C)[C@]3(C)CC4)CC[C@]3(C)C(=CC[C@@H]4[C@@]5(C)CCC(=O)C(C)(C)[C@@H]5CC[C@]43C)[C@H]2C1`, the growth was 59.8% [100 µM] (inactive). As for `COc1cccc(-c2[nH]c(=S)ncc2C(=O)c2ccccc2)c1`, the growth was 97.4% (inactive). Turning to `O=C(N=c1n(-c2ccccc2)nc2n1CCN2C1=NCCN1C(=O)c1ccc(Cl)cc1)c1ccc(Cl)cc1`, the growth was 78.7% (inactive). In the case of `COc1cc2c(=O)[nH]c3cc([N+](=O)[O-])ccc3c2cc1[N+](=O)[O-]`, the growth is 45.9% (inactive).

For `NC(=O)CC1C=CCC1` (centres undefined), the growth was 84.7% (inactive). Regarding `O=C(Nc1cccc2ccccc12)c1cc2ccccc2cc1O`, the growth was 12.2% (inactive). On the same count and under the same terms, to `Cc1ccc(N)c(O)c1` belongs 96% (inactive); to `CCOC(=O)CCC[P+](c1ccccc1)(c1ccccc1)c1ccccc1`, 82.2% (inactive).

As for `CCN(CC)c1cc(N)c(Cc2c(N)cc(N(CC)CC)cc2Cl)c(Cl)c1`, the growth was 37.3% (inactive). Take `CSc1nc(N)c(N=Nc2ccc(S(=O)(=O)Nc3nnc(C)s3)cc2)c(=O)[nH]1`: the growth was 103% (inactive). On the same count and under the same terms, for `CC1(C)C(=O)/C(=C\c2cccnc2)C[C@]2(C)[C@H]3CC[C@@H]4[C@H]5[C@H](C(=O)/C=C/c6cccnc6)CC[C@]5(C(=O)O)CC[C@@]4(C)[C@]3(C)CC[C@@H]12` the value was 0.147% [100 µM] (active); for `N#CCCc1c[nH]c2ccccc12`, 91.9% (inactive); for `C[C@@H]1C[C@H]2C(=O)O[C@@H](C)[C@H](NC(=O)[C@H](Cc3cc(F)cc(F)c3)NC(=O)Nc3ccc(C4CC4)cc3F)C(=O)N3CCC[C@H]3C(=O)N3CCCC[C@H]3C(=O)N[C@@H](C)C(=O)N2C1`, 11% (inactive). Turning to `CCN(CC)CCCC(C)Nc1c2ccc(C)cc2nc2ccc(OC)cc12` (centres undefined), the growth is 34.3% (inactive).

Consider `C#CCNC(=O)CC[C@]1(C)[C@H]2CC[C@@H]3[C@@H]([C@@](C)(O)CCC=C(C)C)CC[C@@]3(C)[C@]2(C)CC[C@H]1C(=C)C`, for which the growth is 7.74% [100 µM] (active).

Regarding `CC1(C)CC[C@]2(C(=O)O)CC[C@]3(C)C(=CC[C@@H]4[C@@]5(C)C/C(=C/c6ccco6)C(=O)C(C)(C)[C@@H]5CC[C@]43C)[C@@H]2C1`, the growth was 9.39% [100 µM] (active).

On to `C=C(C)[C@@H]1CC[C@]2(C(=O)O)CC[C@]3(C)[C@H](CC[C@@H]4[C@@]5(C)C/C(=C/c6ccco6)C(=O)C(C)(C)[C@@H]5CC[C@]43C)[C@@H]12`, for which the growth is -17.6% [100 µM] (active).
